# Assay outcomes deposited in PubChem BioAssay by several laboratories.
# TIM10 inh: TIM10 yeast growth inhibition; S. cerevisiae TIM10 strain growth, BacTiter-Glo luminescence, 24 h; inhibition, % at 10 µM; 330,000 tested, 1.4% active; AID 463195;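 active = inhibition of 40% or more at the single tested concentration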;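 also: wild-type TIM10 isogenic control strain grown at permissive 25 °C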
# NLRP3 yeast inh: NALP3 inhibition in yeast. Yeast reconstituted NLRP3/ASC/caspase-1, beta-gal luminescence, 24 h. inhibition, % at 10 µM. 330,000 tested, 0.39% active. AID 2825;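 active = inhibition of 50% or more; inactive = inhibition below 50%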;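 also: plate controls were induced DMSO wells for no effect and uninduced yeast grown without galactose for full effect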
# tim10-1 inh: inhibits growth of tim10-1 mutant yeast. S. cerevisiae tim10-1 ts strain growth, BacTiter-Glo, 24 h. inhibition, % at 20 µM. 330,000 tested, 2.2% active. AID 463190;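 active = inhibition of at least 40%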;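 also: mutant grown at 25 °C; 0% = DMSO wells with yeast and 100% = wells holding no yeast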
# NALP1 yeast inh: blocks the NALP1 inflammasome reconstituted in yeast. S. cerevisiae NALP1/ASC/caspase-1 growth, X-gal OD620, 72 h. inhibition, % at 10 µM. 280,000 tested, 0.61% active; in the data active = inhibition mostly above about 24%, no sharp cut-off; inactive = mostly below about 32%
# tim23-1 inh: inhibits growth of tim23-1 mutant yeast | 330,000 tested, 1.3% active | inhibition, % at 20 µM | AID 463212 | S. cerevisiae tim23-1 growth, BacTiter-Glo luminescence, 24 h;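 active = growth inhibition of the mutant yeast at or above 50%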;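 also: temperature-sensitive mutant grown at 25 °C; plate controls were DMSO-treated mutant yeast for no effect and medium wells lacking yeast for full effect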
# PfHsp90 yeast 2: inhibits growth of yeast expressing Plasmodium falciparum Hsp90 | inhibition, % at 9.4 µM | 310,000 tested, 0.32% active | AID 504621 | S. cerevisiae expressing PfHsp90, BacTiter-Glo ATP, 48 h; yeast lacking PDR1 and PDR3 efflux regulators;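 active = every replicate shows inhibition above about 80%, whatever the replicate mean, limit read from the data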;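 also: 0% = DMSO neutral controls and 100% = 20 µM radicicol positive controls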
# tim10-1 confirm: confirmation of tim10-1 mutant yeast growth inhibitors | 7,400 tested, 56% active | AID 463213 | inhibition, % at 20 µM | shares compounds with tim10-1 inh | S. cerevisiae tim10-1 ts strain growth, BacTiter-Glo, 24 h;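 active = inhibition of yeast growth at or above a set limit in either of two repeat tests at 20 µM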;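 also: tim10-1 mutant grown at permissive 25 °C to find synthetic lethal compounds; 0% = DMSO yeast wells and 100% = medium wells without yeast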
# TIM10 conf: confirmation of TIM10 yeast growth inhibitors. shares compounds with TIM10 inh. S. cerevisiae tim10 strain growth, BacTiter-Glo luminescence, 24 h. inhibition, % at 10 µM. 4,600 tested, 63% active;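 active = inhibition of yeast growth at or above a set limit in either of two replicates at 10 µM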;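 also: this counterscreen used the strain with wild-type TIM10; 0% = yeast with DMSO and 100% = medium wells lacking yeast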
# tim23-1 confirm: confirmation of tim23-1 mutant yeast growth inhibitors | shares compounds with tim23-1 inh | S. cerevisiae tim23-1 growth, BacTiter-Glo luminescence, 24 h | inhibition, % at 20 µM | 4,400 tested, 83% active;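 active = inhibition above about 39% in either of two replicate wells at 20 µM, limit read from the data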;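 also: temperature-sensitive tim23-1 mutant grown at 25 °C; 0% = DMSO wells with yeast and 100% = medium wells without yeast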
# * = called active by the depositor; nt = not tested or not shown. In the library only some 4.2% were active in any assay of this set; here they are far more common.
SMILES,TIM10 inh,NLRP3 yeast inh,tim10-1 inh,NALP1 yeast inh,tim23-1 inh,PfHsp90 yeast 2,tim10-1 confirm,TIM10 conf,tim23-1 confirm
OCCCNc1nc(-c2ccc(Cl)cc2)nc2ccccc12,34,17,43*,2,60*,28,27,nt,31
COc1ccc(-c2cc(C(F)F)nc(-n3nc(C)cc3C)n2)cc1,52*,30,42*,-2,58*,-25,36*,-10,45*
COC(=O)c1c(NC(=O)c2ccc([N+](=O)[O-])o2)sc2c1CCN(C(C)C)C2,94*,16,91*,6,91*,-120,91*,98*,92*
O=C(Nc1ccc(Oc2ccc(Br)cc2)cc1)C1=CC=CN2CCS(=O)(=O)N=C12,-6,12,-8,nt,-5,20,nt,nt,nt
CCCCCOC(=O)Nc1nnc(CCCCC)s1,2,38,12,-6,25,nt,nt,nt,nt
Clc1ccc(/C=C/c2nc3ccccc3[nH]2)c(Cl)c1,50*,11,41*,4,62*,nt,41*,32*,76*
CCOCCn1c(CN2CCc3ccccc3C2)nc2c1c(=O)n(C)c(=O)n2C,25,18,17,-1,17,8,nt,nt,nt
Cc1ccc(C2CC(c3cccs3)=NN2C(=O)CSC2=NN3CCCC(=O)N=C3S2)cc1 (centres undefined),45*,10,50*,34,57*,2,44*,40*,60*
COc1ccc(-c2csc(Nc3ccccc3)n2)cc1,61*,14,46*,-1,54*,nt,37*,43*,48*
COc1ccc(N(C(=O)c2snc(C(N)=O)c2N)C(C(=O)NCc2ccc(F)cc2)c2ccc(O)cc2)cc1 (centres undefined),4,10,15,22,12,-16,nt,nt,nt
CN(C(=O)/C=C/c1ccc([N+](=O)[O-])s1)c1ccccc1,43*,44,45*,7,53*,-25,59*,49*,50*
Cc1ccc2sc(=O)[nH]c2c1,-13,16,-5,4,-11,-2,nt,nt,nt
O=C1c2ccccc2NC(c2ccco2)N1O (centres undefined),10,21,0,1,2,-16,nt,nt,nt
Cc1cc(=O)c(C(=O)Nc2ccc(N3CCOCC3)cc2N2CCOCC2)nn1-c1ccccc1Cl,8,10,-4,nt,4,-9,nt,nt,nt
Cc1cc(C)n(-c2cc(C(C)(C)C)nc3c(-c4ccccc4)cnn23)n1,27,9,47*,-5,51*,-58,41*,nt,48*
Cc1cc(C)c(CN2CCC(CO)(CCOc3ccccc3)CC2)cc1C,-11,22,13,22,-5,nt,nt,nt,nt
O=C(OCC(=O)N1CCc2ccccc21)c1ccccn1,14,14,3,11,-2,9,nt,nt,nt
CCn1c(/C=C/c2c(C)[nH]c3ccccc23)nc2ccccc2c1=O,11,20,25,6,3,-32,nt,nt,nt
O=C(CCCN1C(=O)/C(=C\c2ccco2)SC1=S)Nc1ccc2ccccc2c1,39,44,44*,15,78*,-21,39*,nt,70*
COC(=O)c1cc(=O)n(-c2ccccc2)c(=Nc2ccccc2)s1,18,3,51*,52,73*,4,43*,nt,52*
CN1CCN(c2ccccc2NC(=O)c2ccc(-c3ccc(Br)cc3)o2)CC1,20,42,56*,26,50,13,46*,nt,39
Cc1ccc(S(=O)(=O)CC#CCOC(=O)c2ccc([N+](=O)[O-])cc2)cc1,30,-16,60*,-15,76*,nt,47*,nt,81*
COc1ccc(C(=O)Nc2ccc(S(=O)(=O)N3CCc4ccccc43)cc2)cc1,35,17,39,nt,16,-1,nt,nt,nt
Nc1cccc2c1C(=O)N(C(=O)/C=C/c1cccc(F)c1)C2=O,50*,-11,69*,39,82*,1,59*,40*,87*
COc1ccc(-c2nc3ccc(C)cn3c2NCc2ccc3c(c2)OCO3)cc1,35,4,25,-6,32,-6,nt,nt,nt
